Assay [1] can be described thus: Caspase-3/7 induction in HepG2 cells by small molecules, qHTS assay (AID 1346978). Also: nearly all actives have a fitted effect of over 15% in size. The essentials: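 Wild-type HepG2 cells (2,000/well) were settled 5 h at 37 C, 5% CO2, then exposed to compounds in DMSO for 17 h. Caspase-3/7 activity was read by luminescence 30 min after adding Caspase-Glo 3/7 reagent at room temperature.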
Background: In qHTS, concentration-response curves come from the screen itself.

A short description of assay [2]: Caspase-3/7 induction in CHO-K1 cells by small molecules, qHTS cell viability counter screen (AID 1346979). Also: nearly all actives have a fitted effect of over 35% in size. Also: potency is read from the fitted curve at half-maximal effect. Summed up:
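Cytotoxicity counter screen run in parallel with the caspase-3/7 assay: CHO-K1 cells, 16hr compound treatment at 37C, then CellTiter-Fluor for 1hr before fluorescence reading.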

Assay [3] is described as follows: Caspase-3/7 induction in CHO-K1 cells by small molecules, qHTS assay (AID 1346980). Also: nearly all actives have a fitted effect of over 15% in size. The essentials:
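Wild-type cells were seeded at 1,500 per well and settled 5 hr at 37 C, 5% CO2, then exposed to DMSO-dissolved compounds for 17 hr. Caspase-Glo 3/7 reagent was added, and luminescence was read after 30min at room temperature.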

Assay [4] is described as follows: Caspase-3/7 induction in HepG2 cells by small molecules, qHTS cell viability counter screen (AID 1346981). Also: series mostly up to about 92 µM; nearly all actives have a fitted effect of over 30% in size. The essentials: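 Cell viability is measured as a cytotoxicity counter screen alongside the Caspase-Glo 3/7 readout in identical wells. Wild-type HepG2 cells are treated with test compounds for 16 hr at 37 C before CellTiter-Fluor addition and a 1-hr incubation.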

Assay [5] concerns the target Nuclear receptor subfamily 1 group I member 2 (Homo sapiens) (UniProt O75469). The experiment in a line: Human pregnane X receptor (PXR) small molecule agonists, qHTS assay (AID 1346982). Also: nearly all actives have a fitted effect of over 35% in size. Also: potency is read from the fitted curve at half-maximal effect. Summed up:
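Cells: HepG2 stably carrying PXR-Luc. Medium held 5% charcoal-stripped FBS. Compounds in DMSO added after 5 hr plating, incubated 24 hr, then luminescence quantified with ONE-Glo.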

For assay [6], the target named is Nuclear receptor subfamily 1 group I member 2 (Rattus norvegicus) (UniProt Q9R1A7). The experiment in a line: Rat pregnane X receptor (rPXR) activation by small molecules, qHTS assay (AID 1346983). Also: nearly all actives have a fitted effect of over 20% in size. Also: potency is read from the fitted curve at half-maximal effect. The note with it: rPXR luciferase reporter cells, One-Glo luminescence, 24 h; max activation: hits give high values. Summed up:
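Cell-based rPXR luciferase reporter assay, 2,000 cells per well, rested 5hr at 37 C before compound addition in DMSO, then 24 hr at 37 C. One-Glo reagent was added and luminescence read after 30 min at room temperature.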

The target of assay [7] is Nuclear receptor subfamily 1 group I member 2 (Homo sapiens) (UniProt O75469). The experiment in a line: CYP3A4 induction through human pregnane X receptor (PXR) by small molecules, qHTS assay (AID 1346984). Also: nearly all actives have a fitted effect of over 40% in size. Summed up:
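Quantitative HTS in DPX-2 cells, i.e. HepG2 transfected with PXR response element and CYP3A4-promoter luciferase. Compounds in DMSO incubated 24hr at 37C; then P450-Glo CYP3A4 substrate, 3uM final, 3hr; One-Glo luminescence.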

For assay [8] the target is unchanged. As to the kind of experiment: Human pregnane X receptor (PXR) activation by small molecules, qHTS assay (AID 1346985). Also: nearly all actives have a fitted effect of over 40% in size. Also: potency is read from the fitted curve at half-maximal effect. The essentials:
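DPX-2 cells (HepG2 co-transfected with a PXR response element and a CYP3A4-promoter luciferase construct) were seeded at 2,000 per well, rested 5 hr at 37C, then exposed to DMSO-dissolved compounds for 24 hr. Activation was read as luciferase luminescence.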

In assay [9] the target is Cytochrome P450 2D6 (Homo sapiens) (UniProt P10635). The experiment in a line: Cytochrome P450 Family 2 Subfamily D Member 6 (CYP2D6) small molecule antagonists: luciferase reporter qHTS assay (AID 1671196). Also: nearly all actives have a fitted effect of over 50% in size. Also: potency is read from the fitted curve at half-maximal effect. As to activity change, negative = inhibition: series mostly up to about 120 µM. Summed up: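 Enzyme and proluciferin substrate were first combined with test chemical for 10 min at room temperature. Adding NADPH regeneration solution started a 1 h reaction, stopped with luciferin detection reagent and read by luminescence 20 min later.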
Background: A reporter such as luciferase makes a cellular process visible.

For assay [10], the target named is Cytochrome P450 2C19 (Homo sapiens) (UniProt P33261). The experiment in a line: Cytochrome P450 Family 2 Subfamily C Member 19 (CYP2C19) small molecule antagonists: luciferase reporter qHTS assay (AID 1671197). Also: nearly all actives have a fitted effect of over 65% in size. Also: potency is read from the fitted curve at half-maximal effect. As to activity change, negative = inhibition: series mostly up to about 120 µM. Summed up: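 P450-Glo CYP2C19 screening system; proluciferin substrate; DMSO compound stocks; 10 min RT preincubation; NADPH regeneration, 1 h at 37C; luciferin detection reagent, 20 min RT; luminescence as RLU.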

Assay [11] concerns the target Cytochrome P450 2C9 (Homo sapiens) (UniProt P11712). As to the kind of experiment: Cytochrome P450 Family 2 Subfamily C Member 9 (CYP2C9) small molecule antagonists: luciferase reporter qHTS assay (AID 1671198). Also: nearly all actives have a fitted effect of over 50% in size. Also: potency is read from the fitted curve at half-maximal effect. As to activity change, negative = inhibition: series mostly up to about 120 µM. The essentials:
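CYP2C9 activity was measured with a P450-Glo proluciferin substrate. Enzyme–substrate mix was held with compound for 10 min at room temperature, then NADPH regeneration solution was added for 1 h at 37C. Luciferin product was read as luminescence.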

Assay [12] has as its target Cytochrome P450 1A2 (Homo sapiens) (UniProt P05177). As to the kind of experiment: Cytochrome P450 Family 1 Subfamily A Member 2 (CYP1A2) small molecule antagonists: luciferase reporter qHTS assay (AID 1671199). Also: nearly all actives have a fitted effect of over 50% in size. Also: potency is read from the fitted curve at half-maximal effect. As to activity change, negative = inhibition: series mostly up to about 120 µM. Summed up: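 Compounds were incubated with CYP1A2 and a luminogenic proluciferin substrate for 10 min at room temperature before the reaction was started with NADPH regeneration solution. After 1 h, detection reagent was added and light output, proportional to CYP activity, was recorded.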

The target of assay [13] is Voltage-gated inwardly rectifying potassium channel KCNH2 (Homo sapiens) (UniProt Q12809). The experiment in a line: Human Ether-a-go-go-Related Gene (hERG) channel small molecule antagonists: fluorescence cell-based qHTS assay (AID 1671200).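 Also: hERG-expressing U2OS cells given a thallium stimulus after FluxOR II dye loading; series mostly up to about 77 µM; nearly all actives have a fitted effect of over 50% in size.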 The essentials: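 Fluorescence at 540 nm emission (480 nm excitation) was recorded kinetically for 2 min at 1-second intervals once the thallium-containing stimulus reached cells previously loaded with FluxOR II dye.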
For orientation: hERG is a cardiac potassium channel; its block is linked to QT prolongation.

For assay [14], the target named is Cytochrome P450 3A4 (Homo sapiens) (UniProt P08684). The experiment in a line: Cytochrome P450 Family 3 Subfamily A Member 4 (CYP3A4) small molecule antagonists: luciferase reporter qHTS assay (AID 1671201). The essentials: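 qHTS, 1536-well. CYP3A4 + proluciferin substrate, cpd 10 min RT → NADPH regen 1 h RT → detection reagent 20 min → luminescence (RLU). Ketoconazole positive control.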

The structures appear in SMILES notation. A number with no mark means an inactive call. Records with an inconclusive call do not appear. Activity calls are given as the source filed them. Calls follow the shape of the dose curve; as a rule, active = well fitted curve in the direction sought with a large enough effect in the repeat runs; inconclusive = weak or mixed curves; inactive = no such curve, though single readings can be large; an effect the other way counts as inactive or inconclusive.
% is scaled to controls: 0 for no effect and ±100 for the full control effect.

Sequence of Cytochrome P450 2D6 (Homo sapiens) (P10635 whole entry, looked up): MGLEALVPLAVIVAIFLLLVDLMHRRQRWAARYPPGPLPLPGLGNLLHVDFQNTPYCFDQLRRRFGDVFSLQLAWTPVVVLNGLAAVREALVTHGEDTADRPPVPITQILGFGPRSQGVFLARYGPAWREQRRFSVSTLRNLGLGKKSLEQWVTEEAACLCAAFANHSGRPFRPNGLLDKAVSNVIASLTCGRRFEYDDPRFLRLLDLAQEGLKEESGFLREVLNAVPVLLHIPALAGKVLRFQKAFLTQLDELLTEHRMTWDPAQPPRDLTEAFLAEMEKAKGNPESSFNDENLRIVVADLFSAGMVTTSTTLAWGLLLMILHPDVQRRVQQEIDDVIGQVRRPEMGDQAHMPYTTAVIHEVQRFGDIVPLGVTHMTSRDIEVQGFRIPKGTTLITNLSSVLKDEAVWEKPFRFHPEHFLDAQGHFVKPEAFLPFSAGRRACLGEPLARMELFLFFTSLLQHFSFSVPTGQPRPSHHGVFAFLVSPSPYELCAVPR
Sequence of Nuclear receptor subfamily 1 group I member 2 (Rattus norvegicus) (Q9R1A7 whole entry, looked up): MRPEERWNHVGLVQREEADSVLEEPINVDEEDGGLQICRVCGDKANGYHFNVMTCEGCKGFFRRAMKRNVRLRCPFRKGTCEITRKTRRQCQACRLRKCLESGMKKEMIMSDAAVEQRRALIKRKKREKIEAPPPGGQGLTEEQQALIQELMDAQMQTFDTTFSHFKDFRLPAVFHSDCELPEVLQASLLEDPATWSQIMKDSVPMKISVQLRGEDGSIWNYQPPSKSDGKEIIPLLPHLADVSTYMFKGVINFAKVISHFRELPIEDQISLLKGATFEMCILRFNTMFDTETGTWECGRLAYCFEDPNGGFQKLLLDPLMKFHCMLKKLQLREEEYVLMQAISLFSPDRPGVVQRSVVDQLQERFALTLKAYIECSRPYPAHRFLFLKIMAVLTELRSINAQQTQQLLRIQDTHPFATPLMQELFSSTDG
Sequence of Nuclear receptor subfamily 1 group I member 2 (Homo sapiens) (O75469 whole entry, looked up): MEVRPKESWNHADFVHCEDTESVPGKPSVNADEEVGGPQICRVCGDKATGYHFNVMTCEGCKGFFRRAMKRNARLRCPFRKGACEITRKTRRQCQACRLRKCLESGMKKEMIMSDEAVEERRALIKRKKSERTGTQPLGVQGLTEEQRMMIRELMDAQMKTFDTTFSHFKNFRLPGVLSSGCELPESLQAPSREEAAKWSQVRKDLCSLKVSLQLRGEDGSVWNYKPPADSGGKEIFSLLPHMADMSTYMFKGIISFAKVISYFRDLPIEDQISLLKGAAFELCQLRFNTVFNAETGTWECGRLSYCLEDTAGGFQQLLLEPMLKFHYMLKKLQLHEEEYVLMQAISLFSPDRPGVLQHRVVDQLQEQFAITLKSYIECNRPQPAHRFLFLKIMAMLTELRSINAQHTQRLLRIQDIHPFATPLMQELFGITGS
Sequence of Voltage-gated inwardly rectifying potassium channel KCNH2 (Homo sapiens) (Q12809 whole entry, looked up): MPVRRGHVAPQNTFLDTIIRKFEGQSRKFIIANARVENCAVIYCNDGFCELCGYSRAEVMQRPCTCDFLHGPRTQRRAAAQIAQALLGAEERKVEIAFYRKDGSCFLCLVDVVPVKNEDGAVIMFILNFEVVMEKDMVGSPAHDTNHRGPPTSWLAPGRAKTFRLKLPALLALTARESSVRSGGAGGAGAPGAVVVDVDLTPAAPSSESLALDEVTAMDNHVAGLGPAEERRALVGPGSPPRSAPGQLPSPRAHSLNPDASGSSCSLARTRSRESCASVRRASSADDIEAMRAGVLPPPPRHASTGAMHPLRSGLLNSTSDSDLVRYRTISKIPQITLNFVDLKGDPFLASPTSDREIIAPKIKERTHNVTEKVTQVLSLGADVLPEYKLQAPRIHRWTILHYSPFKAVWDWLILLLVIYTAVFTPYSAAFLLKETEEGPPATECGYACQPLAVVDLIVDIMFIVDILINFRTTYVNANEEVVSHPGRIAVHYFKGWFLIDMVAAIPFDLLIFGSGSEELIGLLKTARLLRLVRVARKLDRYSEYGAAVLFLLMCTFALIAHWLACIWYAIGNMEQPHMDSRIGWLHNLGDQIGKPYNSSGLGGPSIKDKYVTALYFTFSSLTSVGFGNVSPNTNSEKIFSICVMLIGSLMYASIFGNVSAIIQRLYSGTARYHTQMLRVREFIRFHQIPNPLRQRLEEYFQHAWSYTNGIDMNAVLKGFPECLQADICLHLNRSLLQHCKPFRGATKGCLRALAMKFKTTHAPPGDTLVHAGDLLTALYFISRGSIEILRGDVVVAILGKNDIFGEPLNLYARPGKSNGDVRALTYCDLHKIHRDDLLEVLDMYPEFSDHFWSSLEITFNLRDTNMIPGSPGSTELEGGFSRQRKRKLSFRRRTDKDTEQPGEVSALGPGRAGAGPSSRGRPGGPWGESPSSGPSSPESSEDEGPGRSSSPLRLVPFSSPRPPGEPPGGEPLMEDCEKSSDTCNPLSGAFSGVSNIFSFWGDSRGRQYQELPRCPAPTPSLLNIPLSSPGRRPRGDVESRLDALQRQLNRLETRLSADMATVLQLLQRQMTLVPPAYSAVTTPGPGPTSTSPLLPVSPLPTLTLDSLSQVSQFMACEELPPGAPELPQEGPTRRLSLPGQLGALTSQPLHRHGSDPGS
Sequence of Cytochrome P450 2C19 (Homo sapiens) (P33261 whole entry, looked up): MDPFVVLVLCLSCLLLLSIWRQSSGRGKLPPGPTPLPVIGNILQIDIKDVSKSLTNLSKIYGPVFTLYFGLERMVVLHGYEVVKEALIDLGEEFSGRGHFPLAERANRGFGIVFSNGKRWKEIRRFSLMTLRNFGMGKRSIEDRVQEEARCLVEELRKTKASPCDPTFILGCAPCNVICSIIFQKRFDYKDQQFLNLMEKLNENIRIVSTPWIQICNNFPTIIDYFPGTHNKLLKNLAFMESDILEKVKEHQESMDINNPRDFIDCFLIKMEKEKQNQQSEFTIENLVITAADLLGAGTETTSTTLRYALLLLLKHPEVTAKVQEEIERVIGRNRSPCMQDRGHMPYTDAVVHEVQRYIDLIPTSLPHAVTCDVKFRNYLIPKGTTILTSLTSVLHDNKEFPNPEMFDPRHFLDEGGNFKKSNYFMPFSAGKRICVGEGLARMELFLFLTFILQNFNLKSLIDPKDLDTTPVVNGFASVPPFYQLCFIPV
Sequence of Cytochrome P450 2C9 (Homo sapiens) (P11712 whole entry, looked up): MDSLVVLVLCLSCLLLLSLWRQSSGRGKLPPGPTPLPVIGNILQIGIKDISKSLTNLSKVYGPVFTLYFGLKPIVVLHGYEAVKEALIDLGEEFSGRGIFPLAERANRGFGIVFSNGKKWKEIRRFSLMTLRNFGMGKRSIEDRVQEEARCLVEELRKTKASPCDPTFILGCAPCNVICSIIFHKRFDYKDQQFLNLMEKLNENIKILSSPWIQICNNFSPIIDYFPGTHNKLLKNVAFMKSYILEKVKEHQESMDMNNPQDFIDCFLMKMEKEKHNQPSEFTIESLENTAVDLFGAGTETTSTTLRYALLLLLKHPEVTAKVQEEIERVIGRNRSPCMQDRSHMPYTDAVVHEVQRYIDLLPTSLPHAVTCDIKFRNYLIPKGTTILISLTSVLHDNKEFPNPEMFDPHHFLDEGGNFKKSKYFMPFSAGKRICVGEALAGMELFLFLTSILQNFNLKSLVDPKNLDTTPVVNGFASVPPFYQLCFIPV
Sequence of Cytochrome P450 1A2 (Homo sapiens) (P05177 whole entry, looked up): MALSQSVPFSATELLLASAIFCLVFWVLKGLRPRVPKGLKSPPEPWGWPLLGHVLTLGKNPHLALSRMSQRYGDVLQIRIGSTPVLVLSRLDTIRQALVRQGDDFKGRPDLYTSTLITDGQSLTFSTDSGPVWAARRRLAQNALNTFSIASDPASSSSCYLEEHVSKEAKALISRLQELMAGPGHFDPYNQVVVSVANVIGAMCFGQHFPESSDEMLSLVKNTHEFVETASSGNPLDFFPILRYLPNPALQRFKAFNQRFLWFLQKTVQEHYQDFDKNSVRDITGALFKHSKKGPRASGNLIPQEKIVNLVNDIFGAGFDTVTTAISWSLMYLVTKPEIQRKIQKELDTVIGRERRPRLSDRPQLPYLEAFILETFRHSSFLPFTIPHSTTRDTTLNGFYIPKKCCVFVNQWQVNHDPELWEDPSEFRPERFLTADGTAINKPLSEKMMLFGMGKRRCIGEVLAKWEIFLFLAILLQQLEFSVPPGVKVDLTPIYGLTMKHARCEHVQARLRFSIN
Sequence of Cytochrome P450 3A4 (Homo sapiens) (P08684 whole entry, looked up): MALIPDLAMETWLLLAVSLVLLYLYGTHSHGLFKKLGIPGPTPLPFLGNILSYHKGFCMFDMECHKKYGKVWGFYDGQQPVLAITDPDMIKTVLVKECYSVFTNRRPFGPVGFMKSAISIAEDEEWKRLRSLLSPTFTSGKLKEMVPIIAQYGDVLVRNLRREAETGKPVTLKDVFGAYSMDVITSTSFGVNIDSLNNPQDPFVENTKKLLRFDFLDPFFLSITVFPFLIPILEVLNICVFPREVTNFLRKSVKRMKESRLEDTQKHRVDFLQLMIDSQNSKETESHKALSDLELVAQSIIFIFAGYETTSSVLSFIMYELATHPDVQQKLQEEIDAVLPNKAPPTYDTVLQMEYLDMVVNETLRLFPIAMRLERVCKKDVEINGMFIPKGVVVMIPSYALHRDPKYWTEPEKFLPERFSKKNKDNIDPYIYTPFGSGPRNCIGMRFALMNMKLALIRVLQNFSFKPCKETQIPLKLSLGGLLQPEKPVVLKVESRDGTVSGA

With `CCCCCCCCCCOc1cc2c(=O)c(C(=O)OCC)c[nH]c2cc1OCC`, the caspase activation in assay [1] was 0.159% [at 8.39 µM]. Moreover, the activity change, negative = cytotoxicity in assay [2] is 0.813% [at 8.39 µM]; in assay [4], 2.55% [at 8.39 µM]. Also, the caspase-3/7 activation in assay [3] was 1.97% [at 8.39 µM]. In addition, the activation in [5] was -4.21% [at 8.39 µM]. Besides, the max activation in assay [6] is -1.23%. Moreover, the Potency result in assay [7] and in assay [8] was “inactive” in each case. Also, the activity change, negative = inhibition is -50% [at 10.5 µM] in assay [9]; 52.8% [at 10.5 µM] in assay [10]; 6.88% [at 10.5 µM] in [11]; 7.05% [at 10.5 µM] in assay [12]; 1.67% [at 6.97 µM] in [13]; 13.5% [at 10.5 µM] in [14].
Turning to `CCCCCCCCCCCCCCCCCCO`, the call in assay [1] and in assay [3] was inactive. Further, the Potency result in assay [2], in assay [4], in assay [5], in [7], in [8] and in assay [9] was “inactive” throughout. In addition, the Potency result in [10], in assay [11], in assay [12], in assay [13] and in assay [14] was “inactive” in each case. Moreover, the max activation in [6] was -0.712%.
With `CC1CCC(CO)CC1` (stereo not given), the compound was classed as inactive in [1] and in [3]. In addition, the Potency result in assay [2], in assay [4], in assay [5], in assay [9], in assay [10] and in [11] was “inactive” each time. In addition, the Potency result in [12], in assay [13] and in assay [14] was “inactive” in each case.
Regarding `COC(=O)C1=C(C)NC(C)=C(C(=O)OC(C)C)C1c1cccc2nonc12` (stereo not given), the compound was classed as inactive in assay [1] and in assay [3]. In addition, the Potency in assay [2] was 26.6 µM (active); in [5], 1.33 µM (active); in [6], 10 µM (active); in assay [8], 0.891 µM (active). The Potency result in [4], in assay [7] and in assay [13] was “inactive” throughout.
On to `COC(=O)Nc1ccc(Cl)c(Cl)c1`, for which the call in assay [1] and in assay [3] was inactive. The Potency result in assay [2], in assay [4], in [9], in assay [13] and in assay [14] was “inactive” in each case. For the same compound, the Potency was 60.8 µM (active) in assay [5], 17.7 µM (active) in assay [10], 70.6 µM (active) in assay [11] and 5.61 µM (active) in assay [12].
Take `CO/N=C(\C(=O)N[C@@H]1C(=O)N2C(C(=O)O)=C(CSc3nc(=O)c(O)nn3C)CS[C@H]12)c1csc(N)n1`: the outcome in [1] and in assay [3] was inactive. For the same compound, the Potency result in assay [2], in [4], in assay [5], in assay [7], in assay [8] and in [10] was “inactive” throughout. Further, the Potency entry in [12], in assay [13] and in [14] was “inactive” in each case. Further, the max activation in assay [6] was -3.34%.
In the case of `CC1(C)[C@@H]2CC[C@@]1(C)[C@H](O)C2`, the outcome in assay [1] and in assay [3] was inactive. Also, the Potency entry in assay [2], in assay [4], in assay [5], in assay [9], in assay [10] and in [11] was “inactive” throughout. For the same compound, the Potency entry in assay [12], in assay [13] and in [14] was “inactive” each time.
Consider `C[C@@H]1CCC[C@H](C)N1`, for which the result in assay [1] and in assay [3] was inactive. In addition, the Potency result in assay [2], in [4], in [5], in assay [7], in assay [8] and in assay [9] was “inactive” in each case. Also, the Potency entry in assay [10], in assay [11], in assay [12] and in assay [14] was “inactive” in each case. In addition, the max activation in assay [6] is -0.283%.
On to `CC(C)(CCC(=O)O)C(=O)O`, for which the outcome in assay [1] and in assay [3] was inactive. In addition, the Potency entry in [2], in [4], in [5], in assay [9], in assay [10] and in [11] was “inactive” throughout. For the same compound, the Potency result in assay [13] and in [14] was “inactive” each time. Moreover, in assay [12], the Potency is 28.6 µM (active).
Turning to `O=C(O)Cc1csc(-c2ccc(Cl)cc2)n1`, the outcome in [1] and in assay [3] was inactive. For the same compound, the Potency entry in assay [2], in assay [4], in assay [5], in assay [7], in assay [8] and in [9] was “inactive” in each case. Moreover, the Potency entry in assay [10], in assay [11], in assay [13] and in assay [14] was “inactive” throughout. For the same compound, the max activation in assay [6] was -2.73%.
Turning to `C=C(C)C(=O)OCCOCCOCCOCCOC(=O)C(=C)C`, the outcome in assay [1] and in assay [3] was inactive. For the same compound, the Potency entry in assay [2], in assay [4], in assay [5] and in [9] was “inactive” each time. In addition, the Potency is 71 µM (active) in [10], 63.3 µM (active) in assay [11] and 63.3 µM (active) in assay [12].
On to `COc1ccccc1OCC1CNC(=O)O1` (stereo not given), for which the outcome in [1] and in [3] was inactive. Moreover, the Potency entry in [2], in assay [4], in assay [5], in assay [9], in assay [10] and in assay [11] was “inactive” in each case. Further, the Potency result in [12], in assay [13] and in assay [14] was “inactive” each time.
On to `O=S(=O)(O)c1cccc(S(=O)(=O)O)c1`, for which the compound was called inactive in [1] and in [3]. For the same compound, the Potency entry in assay [2], in [4], in [5], in assay [9], in assay [10] and in [11] was “inactive” each time. Also, the Potency result in assay [12], in assay [13] and in assay [14] was “inactive” each time.
With `[Ca+2]`, the call in assay [1] and in assay [3] was inactive. For the same compound, the Potency result in [2], in [4], in assay [5], in assay [10], in assay [11] and in assay [12] was “inactive” each time. Also, the Potency result in [13] and in assay [14] was “inactive” throughout. For the same compound, the Potency in assay [9] is 35.6 µM (active).
As for `CN1CC(=O)N/C1=N/C(=O)Nc1cccc(Cl)c1`, the result in [1] and in assay [3] was inactive. The Potency result in [2], in assay [4], in assay [7], in [8], in [10] and in assay [11] was “inactive” throughout. Moreover, the Potency result in assay [13] and in assay [14] was “inactive” in each case. Further, in [5], the Potency was 13.3 µM (active).
As for `CC(N)C12CC3CC(CC(C3)C1)C2` (stereo not given), the outcome in assay [1] and in assay [3] was inactive. Besides, the Potency entry in [2], in [4], in [5], in assay [7], in assay [8] and in assay [10] was “inactive” in each case. Besides, the Potency result in [11], in assay [12], in [13] and in [14] was “inactive” each time. The max activation in assay [6] is 8.41%.
